# Measurements: PubChem BioAssay (Tox21)
# A number with no mark means an inactive call. Results filed as inconclusive are left out. Entries that show only a call come without a potency. Calls of active or inactive are those of the source. Unless noted, the call rests on the fitted dose curve; in most records, active means well fitted curve in the direction sought with a large enough effect in the repeat runs; inconclusive means weak or mixed curves; inactive means no such curve, though single readings can be large; an effect the other way counts as inactive or inconclusive.
# Legend:
# [1] = qHTS assay for small molecules that induce genotoxicity in human embryonic kidney cells expressing luciferase-tagged ATAD5 (AID 651632); further: nearly all actives have a fitted effect of over 15% in size
# In short: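 HEK293T cells carrying a luciferase reporter tagged to ATAD5 were exposed to compound or DMSO vehicle for 16 hr at 37C, 5% CO2. Amplite was added, and after 30 min at room temperature luciferase activity was read as a marker of ATAD5 induction.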
# [2] = qHTS assay for small molecule agonists of the p53 signaling pathway - cell viability (AID 651633; calls by dose curve;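 further: p53RE-bla HCT reporter cells with a stable beta-lactamase p53 reporter; series mostly up to about 83 µM; nearly all actives have a fitted effect of over 30% in size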)
# In short: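 p53RE-bla cells were treated with compound for 16 hours at 37 C. Cytotoxicity was then measured as CellTiter-Glo luminescence after 30 min at room temperature.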
# [3] = qHTS assay for small molecules that induce genotoxicity in human embryonic kidney cells expressing luciferase-tagged ATAD5 - cell viability (AID 651634; calls by dose curve; further: nearly all actives have a fitted effect of over 25% in size)
# In short: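 HEK293T cells expressing luciferase-tagged ATAD5 were exposed to compound or DMSO for 15.5 hr at 37C, 5% CO2. Viability was then read as live-cell protease activity by CellTiter-Fluor fluorescence after 30 min at 37C.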
# [4] = qHTS assay for small molecule disruptors of the mitochondrial membrane potential - cell viability (AID 720634; calls by dose curve;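 further: human HepG2 liver cancer cells; series mostly up to about 83 µM; nearly all actives have a fitted effect of over 20% in size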)
# In short: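 HepG2 cells seeded overnight at 37 C, then exposed to compound or DMSO for 1 hr at 37 C, 5% CO2. m-MPI dye added, then CellTiter-Glo for 30 min at room temperature; viability read as ATP luminescence.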
# [5] = qHTS assay to test for compound auto fluorescence at 590 nm (red) in HepG2 cells (AID 720674)
# In short: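 HepG2 cells, 2,000 per well in MEM with 10% FBS, attached overnight at 37 C, then got 23 nL compound or DMSO. After 1 hr at 37 C, 5% CO2, red fluorescence was read at 540/590 nm against Rose Bengal sodium as reference.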
# [6] = qHTS assay to test for compound auto fluorescence at 535 nm (green) in HepG2 cells (AID 720675)
# [7] = qHTS assay to test for compound auto fluorescence at 460 nm (blue) in HEK293 cells (AID 720678)
# In short: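 Auto fluorescence in the blue band was quantified as triamterene equivalency. HEK293 cells were seeded at 2,000/well, dosed after a 4-5 hr attachment, and kept overnight at 37C before the 405/460 nm reading.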
# [8] = qHTS assay to test for compound auto fluorescence at 590 nm (red) in HEK293 cells (AID 720679)
# In short: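 Autofluorescence equivalency to Rose Bengal sodium, 540/590nm, in HEK293 cells exposed overnight to 23 nL compound per well.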
# [9] = qHTS assay to test for compound auto fluorescence at 535 nm (green) in HEK293 cells (AID 720680)
# [10] = qHTS assay to test for compound auto fluorescence at 460 nm (blue) in HEK293 cell free culture (AID 720681)
# In short: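 Compounds were added to cell-free DMEM with 10% FBS and fluorescence read directly. The blue channel used 405 nm excitation and 460 nm emission, with triamterene as the reference fluorophore.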
# [11] = qHTS assay to test for compound auto fluorescence at 535 nm (green) in HEK293 cell free culture (AID 720682)
# In short: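 Green-channel intensity (Ex/Em 485/535 nm) was recorded from compound-treated wells containing only DMEM with 10% FBS. Fluorescein provided the equivalency standard.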
# [12] = qHTS assay to test for compound auto fluorescence at 590 nm (red) in HEK293 cell free culture (AID 720683)
# In short: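 Cell-free wells of DMEM with 10% FBS received compound, and intrinsic fluorescence was read at excitation/emission 540/590 nm. Values expressed as equivalence to Rose Bengal sodium.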
# [13] = qHTS assay to test for compound auto fluorescence at 590 nm (red) in HepG2 cell free culture (AID 720684)
# In short: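 Compound was pinned into wells holding MEM with 10% FBS and no cells, and red fluorescence was read at Ex/Em 540/590 nm. Signal is expressed as auto fluorescence equivalency relative to Rose Bengal sodium.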
# [14] = qHTS assay to test for compound auto fluorescence at 460 nm (blue) in HepG2 cell free culture (AID 720685)
# In short: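 Compound (23 nL) or DMSO pinned into cell-free MEM with 10% FBS; blue fluorescence read at 405/460 nm excitation/emission, expressed as auto-fluorescence equivalency to triamterene.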
# [15] = qHTS assay to test for compound auto fluorescence at 535 nm (green) in HepG2 cell free culture (AID 720686)
# [16] = qHTS assay to test for compound auto fluorescence at 460 nm (blue) in HepG2 cells (AID 720687)
# In short: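 HepG2 cells in MEM with 10% FBS, attached overnight at 37 C, were exposed to compound or DMSO for 1 hr at 37 C, 5% CO2. Blue fluorescence was read at 405/460 nm, with triamterene as reference fluorophore.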
# [17] = target: Glucocorticoid receptor (Homo sapiens) (UniProt P04150); assay: qHTS assay to identify small molecule agonists of the glucocorticoid receptor (GR) signaling pathway (AID 720691; active means well fitted activation curve with a large enough effect in the signal ratio in the repeat runs, not every such curve was filed as active; the % refers to the signal ratio)
# Chain of Glucocorticoid receptor (Homo sapiens) (P04150 whole entry, looked up): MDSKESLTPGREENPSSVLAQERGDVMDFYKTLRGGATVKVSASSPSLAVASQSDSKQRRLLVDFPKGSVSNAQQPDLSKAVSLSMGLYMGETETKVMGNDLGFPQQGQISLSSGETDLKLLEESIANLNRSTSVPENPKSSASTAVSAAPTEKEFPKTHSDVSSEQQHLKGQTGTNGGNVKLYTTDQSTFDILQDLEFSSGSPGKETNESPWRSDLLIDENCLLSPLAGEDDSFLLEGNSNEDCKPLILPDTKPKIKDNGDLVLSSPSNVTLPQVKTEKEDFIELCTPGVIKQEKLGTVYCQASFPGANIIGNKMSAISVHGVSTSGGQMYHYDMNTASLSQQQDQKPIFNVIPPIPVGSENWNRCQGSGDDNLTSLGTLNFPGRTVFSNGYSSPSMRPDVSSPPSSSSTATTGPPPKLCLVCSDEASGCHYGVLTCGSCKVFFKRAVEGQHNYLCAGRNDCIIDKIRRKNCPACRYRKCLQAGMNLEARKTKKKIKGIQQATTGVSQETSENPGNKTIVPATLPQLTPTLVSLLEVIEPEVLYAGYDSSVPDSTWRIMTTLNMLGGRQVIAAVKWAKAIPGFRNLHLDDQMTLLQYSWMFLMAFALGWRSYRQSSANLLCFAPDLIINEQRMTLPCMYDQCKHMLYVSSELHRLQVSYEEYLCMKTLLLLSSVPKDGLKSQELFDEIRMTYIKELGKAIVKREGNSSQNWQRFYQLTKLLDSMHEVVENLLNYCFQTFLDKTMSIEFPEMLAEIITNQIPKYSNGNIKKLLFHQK
# In short: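 GR-bla HeLa cells (beta-lactamase reporter under glucocorticoid response element) were plated 4 h at 37 C/5% CO2, given compounds in DMSO, and incubated 18 h at 37 C. LiveBLAzer B/G FRET substrate was added for 2 h at room temperature, then fluorescence intensity read.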
# [18] = target: Glucocorticoid receptor (Homo sapiens) (UniProt P04150); assay: qHTS assay to identify small molecule antagonists of the glucocorticoid receptor (GR) signaling pathway (AID 720692; active means well fitted inhibition curve with a large enough effect in the signal ratio in the repeat runs, not every such curve was filed as active; the % refers to the signal ratio)
# In short: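 GR-bla HeLa cells (beta-lactamase reporter under glucocorticoid response element) were pre-plated 4 h at 37 C, treated with compounds plus 5 nM dexamethasone (final) for 18 h, then read by LiveBLAzer B/G FRET fluorescence after 2 h.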
# [19] = qHTS assay for small molecule agonists of the p53 signaling pathway (AID 651631; calls by dose curve; further: nearly all actives have a fitted effect of over 15% in size)
# In short: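 We treat p53RE-bla HCT-116 cells with compounds for 16 h at 37 °C, add LiveBLAzer B/G FRET substrate for 2 h at room temperature, and measure fluorescence intensity.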
# [20] = qHTS assay for small molecule disruptors of the mitochondrial membrane potential (AID 720635); further: potency means the concentration at half of the fitted maximal effect
# In short: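 HepG2 cells exposed to compound 1 hr at 37C, then Mito-MPS dye 30 min. Ratio read of aggregate (540/590 nm) versus monomer (490/535 nm) fluorescence.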
compound,measurement,setting,value
O=C(O)CCSSCCC(=O)O,Potency,[1],inactive
same,outcome,[2],inactive
same,Potency,[3],inactive
same,outcome,[4],inactive
same,outcome,[5],inactive
same,outcome,[6],inactive
same,outcome,[7],inactive
same,outcome,[8],inactive
same,outcome,[9],inactive
same,outcome,[10],inactive
same,outcome,[11],inactive
same,outcome,[12],inactive
same,outcome,[13],inactive
same,outcome,[14],inactive
same,outcome,[15],inactive
same,outcome,[16],inactive
same,Potency,[17],inactive
same,outcome,[18],inactive
C=CC(OCC)OCC,outcome,[19],inactive
same,outcome,[2],inactive
same,Potency,[3],inactive
same,outcome,[4],inactive
same,outcome,[5],inactive
same,outcome,[6],inactive
same,outcome,[7],inactive
same,outcome,[8],inactive
same,outcome,[9],inactive
same,outcome,[10],inactive
same,outcome,[11],inactive
same,outcome,[12],inactive
same,outcome,[13],inactive
same,outcome,[14],inactive
NCCN1CCOCC1,outcome,[19],inactive
same,outcome,[2],inactive
same,Potency,[3],inactive
same,outcome,[4],inactive
same,Potency,[20],inactive
same,outcome,[5],inactive
same,outcome,[6],inactive
same,outcome,[7],inactive
same,outcome,[8],inactive
same,outcome,[9],inactive
same,outcome,[10],inactive
same,outcome,[11],inactive
same,outcome,[12],inactive
same,outcome,[13],inactive
same,outcome,[14],inactive
same,outcome,[15],inactive
same,Potency,[17],inactive
same,outcome,[18],inactive
N[C@@H](COP(=O)(O)O)C(=O)O,Potency,[1],inactive
same,outcome,[2],inactive
same,Potency,[3],inactive
same,outcome,[4],inactive
same,Potency,[20],inactive
same,outcome,[5],inactive
same,outcome,[6],inactive
same,outcome,[7],inactive
same,outcome,[8],inactive
same,outcome,[9],inactive
same,outcome,[10],inactive
same,outcome,[11],inactive
same,outcome,[12],inactive
same,outcome,[13],inactive
same,outcome,[14],inactive
same,outcome,[15],inactive
same,Potency,[17],inactive
same,outcome,[18],inactive
O=C(NCC(O)CO)c1c(I)c(C(=O)NCC(O)CO)c(I)c(N(CCO)C(=O)CO)c1I (centres undefined),outcome,[19],inactive
same,outcome,[2],inactive
same,Potency,[3],inactive
same,outcome,[4],inactive
same,Potency,[20],inactive
same,"fluorescence, relative to Rose Bengal",[5],-0.211% [at 18.6 µM]
same,"fluorescence, % of fluorescein control",[6],-0.0278% [at 18.6 µM]
same,"fluorescence, % of triamterene",[7],0.0229% [at 18.6 µM]
same,"fluorescence, % of fluorescent control",[8],-0.351% [at 18.6 µM]
same,"fluorescence, % of fluorescein",[9],-0.0067% [at 18.6 µM]
same,"fluorescence, % of fluorescent control",[10],-0.0567% [at 18.6 µM]
same,activity change,[11],-0.0517% [at 18.6 µM]
same,"fluorescence, % of fluorescent control",[12],0.453% [at 18.6 µM]
same,"fluorescence, % of Rose Bengal",[13],0.343% [at 18.6 µM]
same,"fluorescence, % of fluorescent control",[14],-0.1% [at 18.6 µM]
same,"fluorescence, % of fluorescein control",[15],-0.0658% [at 18.6 µM]
same,"fluorescence, % of fluorescent control",[16],-0.0045% [at 18.6 µM]
same,Potency,[17],inactive
CC(C)OC(=O)CCCCC(=O)OC(C)C,Potency,[1],inactive
same,outcome,[2],inactive
same,Potency,[3],inactive
same,outcome,[4],inactive
same,Potency,[20],54.6 µM (active)
same,outcome,[5],inactive
same,outcome,[6],inactive
same,outcome,[7],inactive
same,outcome,[8],inactive
same,outcome,[9],inactive
same,outcome,[10],inactive
same,outcome,[11],inactive
same,outcome,[12],inactive
same,outcome,[13],inactive
same,outcome,[14],inactive
same,outcome,[15],inactive
same,outcome,[16],inactive
same,Potency,[17],inactive
